D1 ag: activates the human D1 dopamine receptor; P21728; HEK293 T-REx D1 cells, calcium flux, agonist mode; AID 504660; activation, % at 2 µM; 360,000 compounds, 1% hits
Target sequence (P21728 whole entry, looked up): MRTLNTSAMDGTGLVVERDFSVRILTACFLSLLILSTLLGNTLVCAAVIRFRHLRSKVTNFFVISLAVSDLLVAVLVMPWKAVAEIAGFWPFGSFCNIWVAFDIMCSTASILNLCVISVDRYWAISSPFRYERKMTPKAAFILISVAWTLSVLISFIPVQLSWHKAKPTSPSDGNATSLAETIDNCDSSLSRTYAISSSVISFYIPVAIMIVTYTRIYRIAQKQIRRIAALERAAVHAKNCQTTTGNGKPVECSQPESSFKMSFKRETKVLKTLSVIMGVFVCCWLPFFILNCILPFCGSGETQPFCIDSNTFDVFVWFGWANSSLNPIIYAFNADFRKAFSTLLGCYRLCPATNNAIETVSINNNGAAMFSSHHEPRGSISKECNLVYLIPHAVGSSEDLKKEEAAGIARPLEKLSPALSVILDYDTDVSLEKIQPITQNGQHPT
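Tetracycline-induced HEK293 TREx D1 cells, force-coupled to calcium signalling, were dye-loaded with a no-wash calcium kit. Compound was pin-added after a 10 s baseline. Fluorescence was read kinetically at 1 cycle/s for 180 s, with calcium rises flagged as agonism.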
D1 PAM: potentiators of human D1 dopamine receptor; P21728; HEK293 TREx D1 cells, calcium flux, dopamine EC20 potentiation; potentiation, % at 10 µM; 360,000 compounds, 0.036% hits; AID 504651; in the data active = potentiation above about 30%
TRHR agonist: activates the human TRH receptor; P34981; TRHR cells, calcium flux fluo-8, FDSS agonist mode; activation, % at 2 µM; 360,000 compounds, 0.18% hits
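TRHR-expressing cells loaded with fluo-8 calcium dye; 23 nL library compound pin-transferred, kinetic FDSS fluorescence (Ex 480/Em 530) recorded about 180 s for agonist-induced calcium release, before a 10 nM TRH EC20 addition for potentiator mode.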
TRHR enhancer: allosterically enhances the human TRH receptor; enhancement, % at 2 µM; 360,000 compounds, 0.66% hits; AID 493056; TRHR cells, fluo-8 calcium fluorescence, EC20 TRH enhancement; in the data active = enhancement above about 30%
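TRHR-expressing cells loaded with fluo-8 calcium dye were read kinetically (ex 480/em 530) during compound addition, then stimulated with an EC20 of TRH (10 nM final). Enhancement of the Gq-mediated intracellular calcium response was scored.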
D1 antag: blocks dopamine activation of the human D1 receptor; P21728; HEK293 TREx D1 cells, calcium flux, dopamine EC80; active compounds read low; activity change, negative = inhibition, % at 10 µM; 360,000 compounds, 3.2% hits; in the data active = activity change below about -30%
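Allosteric or orthosteric antagonism assessed as attenuation of the calcium response to EC80 dopamine, added 180 s after compound, in induced HEK293 Trex D1 cells loaded with no-wash calcium dye.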
Epigenetic derep: regulators of epigenetic silencing causing reporter derepression in mouse cells; Potency, µM (series often up to 53.9 µM), most hits filed as activators; murine LDR cells, GFP reporter derepression, 30 h; AID 1865; 280,000 compounds, 0.2% hits; active = well fitted activation curve with a large enough effect; inconclusive = small, poorly fitted or top-dose-only effect; also: nearly all actives have a fitted effect of over 60% in size
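Reporter derepression read as number of fluorescent GFP-positive objects, 20-120 um in size, counted by laser-scanning cytometer. Mouse LDR line with an epigenetically silenced CMV-GFP locus; compound incubation 30 h, 37 C.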
Of the large screens only hits and unclear results are named; the others gave an inactive call; ! = a repeat was not active. A selection: hits, their analogues and other compounds. The true share with any hit is near 4.6%. Rule as the data show it, unless noted: active = activation above about 30%; inactive = the rest.

CCCOc1ccccc1C1C(C(=O)Nc2ccccc2)=C(C)Nc2nnnn21 (centres undefined)	D1 ag 39, TRHR enhancer 49
COc1ccc(-n2c(COc3ccc4ccccc4c3)nnc2SCC(=O)NCc2ccco2)cc1	none
CCCCN1C(=O)C2Cc3c([nH]c4ccccc34)CN2C1=S (centres undefined)	D1 antag -33, Epigenetic derep inconclusive
Cc1ccc(CN2C(=O)N(c3ccc(F)cc3)C(=O)C2CC(=O)Nc2ccc(Cl)cc2)cc1 (centres undefined)	none
CCCCCN1CC(=O)N2Cc3[nH]c4ccccc4c3C[C@H]2C1=O	none (no result: Epigenetic derep)
CCCN1C(=O)c2ccccc2CC1(C)C(=O)NC1CCCCC1 (centres undefined)	none
CCCS(=O)(=O)c1nc(S(=O)(=O)c2ccc(C)cc2)c(NCc2ccccc2Cl)s1	Epigenetic derep inconclusive
O=[N+]([O-])c1cccc(-c2csc(N/N=C/c3cccc(O)c3)n2)c1	D1 antag -43.0
O=c1[nH]ncc2c3ccccc3n(Cc3ccc(F)cc3)c12	none
COc1ccccc1C(=O)Nc1ccccc1N1CCN(S(C)(=O)=O)CC1	D1 antag -37
CSCCC(NS(=O)(=O)c1ccc2c(c1)oc(=O)n2C)C(=O)NCc1ccc(Cl)cc1 (centres undefined)	none
Cc1ccc2c(c1)C(c1ccc(F)cc1)N(C(=O)c1ccc(S(=O)(=O)N3CCCCC3)cc1)CC(=O)N2 (centres undefined)	none
CS(=O)(=O)c1ncc(Cl)c(C(=O)Nc2ccc(N3CCOCC3)cc2)n1	D1 antag -35.4
O=C(CCc1ccc(S(=O)(=O)N2CCOCC2)cc1)OCc1nc2ccccc2s1	D1 ag 33.3
O=C(c1ccc2c(Cl)c3c(nc2c1)CCCC3)N1CCN(c2ccccc2F)CC1	none
COC(=O)c1ccc(CN(c2ccccn2)S(=O)(=O)c2ccccc2)cc1	D1 antag -36
Cn1cc(Cl)c(-c2n[nH]c(=S)n2-c2ccc(F)cc2)n1	none
COc1ccc(NC(=O)CC2C(=O)N(c3ccc(C)cc3)C(=O)N2Cc2ccc3c(c2)OCO3)cc1 (centres undefined)	none
NC(=O)NC(=O)C(c1ccccc1)N1CCN(S(=O)(=O)Cc2ccccc2)CC1 (centres undefined)	D1 antag -31 (no result: D1 PAM, Epigenetic derep)
CCCCn1c(N)c(N(CC)C(=O)c2cccc(C)c2)c(=O)[nH]c1=O	none (no result: Epigenetic derep)
COc1ccc(Cn2c(=O)c3oc4ccccc4c3n(Cc3ccccc3)c2=O)cc1	TRHR enhancer 35
Cc1ccccc1NC1=C/C(=N\S(=O)(=O)c2cccs2)c2ccccc2C1=O	none
CCOc1ccc(Nc2sc(C(=O)c3ccc4c(c3)OCO4)c(N)c2S(=O)(=O)c2ccc(C)cc2)cc1	D1 ag 37
COc1cccc(N2CCN(C(=O)Cn3nc(C)n4c(cc5c(OC)cccc54)c3=O)CC2)c1	none
COc1cccc(CN2CCN(C(=O)c3ccc(-c4ccccc4)cc3)CC2)c1OC	D1 antag -37
Fc1ccc(-c2cc(-c3ccccc3)c3c(n2)-c2cc(F)ccc2OC3)cc1	none
O=C(CSc1nc2c([nH]c3ccccc32)c(=O)n1-c1ccccc1)Nc1cccc(C(F)(F)F)c1	none
COC(=O)[C@@]1(Cc2ccc(OC)cc2)[C@H]2c3cc(C(=O)N(C)C)n(C)c3C[C@H]2CN1C(=O)c1ccccc1	none (no result: D1 ag, D1 PAM, TRHR agonist, TRHR enhancer, D1 antag)
CC(=O)OCC1OC(C#CCCc2ccccc2)C=CC1OC(C)=O (centres undefined)	none (no result: D1 ag, D1 PAM, TRHR agonist, TRHR enhancer, D1 antag)
COC(=O)Cc1ccc(NC(=O)c2ccc(Br)o2)cc1	none
CCCCCCSc1ccc(-c2nc3ccc(C)cn3c2NCc2ccccc2)cc1	D1 antag -36 (no result: Epigenetic derep)
O=C(CSc1cccc2cccnc12)N/N=C/c1ccc(F)cc1	D1 antag -50
Cc1ncc(CN2CCCCC2C(=O)Nc2ccc(Oc3ccccc3)nc2)cn1 (centres undefined)	none (no result: Epigenetic derep)
O=C(Nc1cccnc1)c1cc2nc(C3CC3)cc(C(F)(F)F)n2n1	D1 antag -31
CC(=O)NCCC1CCCCN1Cc1nc(Cc2cccc(C(F)(F)F)c2)no1 (centres undefined)	D1 antag -50
N#CC1=C(N)OC2=C(CC/C2=C\c2ccc(F)cc2)C1c1ccc(F)cc1 (centres undefined)	D1 ag 235, TRHR agonist 42, D1 antag -58
Cc1cccc(N2CCN(C(=O)c3ccc4nc[nH]c4c3)CC2)c1C	D1 antag -46
Cc1ccc(C(=O)N2CCc3cc(CNS(=O)(=O)c4cccs4)ccc32)cc1	none
CCOc1ccc(NC(=O)Cn2c(=O)cc(C)c3c(C)nn(-c4ccc(CC)cc4)c32)cc1	none
Cc1ccc(C)c(N2CCN(C(=O)c3cc(S(=O)(=O)N4CCCCC4)cn3C)CC2)c1	none
O=C(CSc1ncc2c(n1)-c1cc(Cl)ccc1N(Cc1ccccc1F)S2(=O)=O)Nc1cccc(C(F)(F)F)c1	none
COc1cc(OC)cc(C(=O)N2CCN(C(=O)c3ccc(-c4ccccc4)cc3)CC2)c1	TRHR enhancer 36
Cc1nn(C)c(C)c1S(=O)(=O)N(CC(=O)N1CCN(c2ccccc2)CC1)c1ccc(C(C)C)cc1	none
CCc1cccc(C)c1NS(=O)(=O)c1ccc(-n2cccn2)cc1	D1 antag -47
COc1ccccc1CNc1ncnc2ccc(-c3ccc(N(C)C)cc3)cc12	none (no result: D1 ag, D1 PAM, TRHR agonist, TRHR enhancer, D1 antag)
CC1CCN(C(=S)Nc2ccc(SC(F)F)cc2)CC1	D1 antag -41
COc1ccc(-n2c3c(cc(-c4nc(-c5ccc(Cl)cc5)cs4)c2=O)C(=O)CC(C)(C)C3)cc1Cl	none
CCOc1ccc(Oc2ccccc2NC(=O)CSCC(=O)Nc2cc(C)on2)cc1	D1 antag -44 (no result: Epigenetic derep)
CN(Cc1nc(-c2ccccc2)no1)C1CCOCC1	none
CCCCC1=CC2=C(OC(C)=O)C(=O)C(C)(OC(=O)c3ccc(Cl)nc3)C(=O)C2=CO1 (centres undefined)	none (no result: D1 ag, D1 PAM, TRHR agonist, TRHR enhancer, D1 antag)
Cc1ccc(NC(=O)CCc2ccc(C)o2)c(C)c1	D1 ag 32 (no result: Epigenetic derep)
COc1ccc(/C(C)=N/N=C2/NC(=O)CC(C(=O)O)S2)cc1 (centres undefined)	none
CCN(CC)CCNC(=O)c1ccc(NC(=O)c2cn(-c3ccccc3)nc2-c2cccs2)cc1	D1 antag -81
COc1cccc(NC(=O)CSc2nc3c(oc4ccccc43)c(=O)n2Cc2ccco2)c1	none
CCc1c(C)sc(NC(=O)c2cc(C(C)C)on2)c1C#N	D1 antag -32.5
Cc1ccc(C(CNS(=O)(=O)c2ccc(C)cc2)N2CCN(C)CC2)cc1 (centres undefined)	none (no result: Epigenetic derep)
CC(C)C(=O)C1=Cc2cccc([N+](=O)[O-])c2OC1N1CCOCC1 (centres undefined)	D1 antag -36 (no result: Epigenetic derep)
Cc1cccc(C[C@H](C(=O)O)N2C(=O)c3ccc(C(=O)O)cc3C2=O)c1	D1 antag -32 (no result: Epigenetic derep)
N#Cc1cc(N)ccc1Sc1ccc(Cl)cc1	D1 antag -32
